Test results taken from PubChem BioAssay (Tox21).
Results filed as inconclusive are left out. A call without a number means that no potency is given here. Values without a mark were called inactive. Calls of active or inactive are those of the source. Unless noted, calls come from the whole dose curve; as a rule, active = well fitted curve in the direction sought with a large enough effect in the repeat runs; inconclusive = weak or mixed curves; inactive = no such curve, though single readings can be large; an effect the other way counts as inactive or inconclusive.

Key:
[1] = qHTS assay to identify small molecule agonists of the vitamin D receptor (VDR) signaling pathway - cell viability counter screen (AID 743224); note: series mostly up to about 63 µM; nearly all actives have a fitted effect of over 50% in size
In short: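 In parallel with the bla FRET readout, cytotoxicity toward VDR-bla cells after 16 h compound exposure was assessed by CellTiter-Glo, with luminescence recorded after a 30 min room-temperature incubation.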

[2] = qHTS assay to identify small molecule antagonists of the vitamin D receptor (VDR) signaling pathway - cell viability counter screen (AID 743225); note: nearly all actives have a fitted effect of over 50% in size; note: potency is the fitted concentration of half-maximal effect
In short: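 Viability counter screen run in the same wells as the beta-lactamase reporter assay: HEK 293T VDR-UAS-bla cells, 16 h compound exposure at 37C with 3 nM (final) 1-alpha,25-dihydroxyvitamin D3. CellTiter-Glo luminescence, 30 min, room temperature.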

[3] = qHTS assay to identify small molecule agonists of the NFkB signaling pathway (AID 1159509; active = well fitted curve in the direction sought with a large enough effect in the signal ratio in the repeat runs, not every such curve was filed as active; the % refers to the signal ratio; note: series mostly up to about 61 µM)
In short: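 Agonist activity was read as beta-lactamase-driven FRET change (460 and 530 nm emission, 405 nm excitation) following 1.5 hr substrate loading at room temperature. Beforehand, ME-180 NFkB-bla reporter cells were treated with compounds for 5 hr at 37 C.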

[4] = qHTS assay to identify small molecule agonists of the NFkB signaling pathway - cell viability counter screen (AID 1159515; calls by dose curve; note: nearly all actives have a fitted effect of over 55% in size; note: potency is the fitted concentration of half-maximal effect)
In short: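 Plate 2,000 NFkB-bla ME-180 cells/well; incubate overnight. Add compounds, 5 hr at 37 C. Add FRET substrate, 1.5 hr RT. Add CellTiter-Glo, 30 min RT; read luminescence.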

[5] = qHTS assay to identify small molecule agonists of the endoplasmic reticulum stress response signaling pathway (AID 1159516; active = well fitted activation curve with a large enough effect in the signal ratio in the repeat runs, not every such curve was filed as active; the % refers to the signal ratio)
In short: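 Beta-lactamase expression from the ER stress response element in HeLa reporter cells is quantified with the LiveBLAzer B/G FRET substrate, read at 405 nm excitation after 2 hr at room temperature, following 5 hr compound treatment at 37 C.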

[6] = qHTS assay to identify small molecule antagonists of the retinoid-related orphan receptor gamma (ROR-gamma) signaling pathway - cell viability counter screen (AID 1159520); note: nearly all actives have a fitted effect of over 50% in size; note: potency is the fitted concentration of half-maximal effect
In short: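 Tet-on ROR gamma CHO cells were given compounds for 2 hr, then doxycycline hyclate at 1 uM final, and incubated 16 hr at 37 C. Viability was measured as ATP content by CellTiter-Glo luminescence.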

[7] = molecular target: Nuclear receptor ROR-gamma (Homo sapiens) (UniProt P51449); test: qHTS assay to identify small molecule antagonists of the retinoid-related orphan receptor gamma (ROR-gamma) signaling pathway (AID 1159521; note: nearly all actives have a fitted effect of over 50% in size; note: potency is the fitted concentration of half-maximal effect)
In short: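 Luminescence readout (ONE-Glo, 30 min RT) after 16 h doxycycline induction; loss of signal scored as antagonism. CHO cells with TET-inducible RORγ and RORE-LUC reporter; compounds added 2 h before 1 uM final doxycycline.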

[8] = qHTS assay to identify small molecule agonists of the AP-1 signaling pathway - cell viability counter screen (AID 1159525; calls by dose curve; note: nearly all actives have a fitted effect of over 55% in size)
In short: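 Same-well cytotoxicity counter screen of the Tox21 10K library in ME-180 cells. The readout is ATP-dependent luminescence after 5 h compound treatment. Data are normalised to DMSO and tetra n-octyl ammonium bromide controls.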

[9] = qHTS assay to identify small molecule agonists of the AP-1 signaling pathway (AID 1159526; calls by dose curve)
[10] = qHTS assay to identify small molecule agonists of the RXR signaling pathway - cell viability counter screen (AID 1159529); note: nearly all actives have a fitted effect of over 50% in size; note: potency is the fitted concentration of half-maximal effect
In short: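 Luminescence from CellTiter-Glo (30 min, RT) measured viability in the same wells as the beta-lactamase reporter readout. Cells: GeneBLAzer RXR-alpha HEK 293T, 2% charcoal-stripped FBS. Compound exposure 16 hr, 37 C.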

[11] = qHTS assay to identify small molecule antagonists of the retinoid acid receptor (RAR) signaling pathway - cell viability counter screen (AID 1159551); note: nearly all actives have a fitted effect of over 35% in size; note: potency is the fitted concentration of half-maximal effect
In short: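 Viability of C3RL4 cells is quantified from ATP by luminescence after 6 h treatment at 37 C with compounds and 1 uM retinol.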

[12] = qHTS assay to identify small molecule agonists of the retinoic acid receptor (RAR) signaling pathway (AID 1159553); note: potency is the fitted concentration of half-maximal effect
In short: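 Compounds dissolved in DMSO were pinned onto C3RL4 cells seeded the previous day, and plates were held 6 hr at 37 C. RARE-driven luciferase output was then read by luminescence.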

[13] = molecular target: Retinoic acid receptor RXR-alpha (Homo sapiens) (UniProt P19793); test: qHTS assay to identify small molecule agonists of the RXR signaling pathway (AID 1159527; calls by dose curve; note: nearly all actives have a fitted effect of over 35% in size)
Sequence of Retinoic acid receptor RXR-alpha (Homo sapiens) (P19793 whole entry, looked up): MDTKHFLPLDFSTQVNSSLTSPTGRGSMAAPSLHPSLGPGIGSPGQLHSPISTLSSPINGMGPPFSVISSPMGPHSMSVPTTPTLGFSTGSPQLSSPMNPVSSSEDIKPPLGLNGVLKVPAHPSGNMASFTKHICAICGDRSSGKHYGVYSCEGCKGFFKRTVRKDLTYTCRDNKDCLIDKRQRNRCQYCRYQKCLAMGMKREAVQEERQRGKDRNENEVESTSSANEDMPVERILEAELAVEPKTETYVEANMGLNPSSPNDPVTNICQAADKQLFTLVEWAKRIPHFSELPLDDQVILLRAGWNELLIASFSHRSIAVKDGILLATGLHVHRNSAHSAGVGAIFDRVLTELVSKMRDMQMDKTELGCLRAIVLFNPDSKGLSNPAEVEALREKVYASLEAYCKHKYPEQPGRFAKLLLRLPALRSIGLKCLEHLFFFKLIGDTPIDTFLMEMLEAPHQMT
In short: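 Agonist mode; 9-cis retinoic acid positive control. HEK 293T UAS-bla reporter cells, 2% charcoal-stripped FBS, 16 hr compound exposure at 37 C/5% CO2. LiveBLAzer B/G FRET substrate 2 hr RT; ex 405, em 460/530 nm.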

[14] = qHTS assay to identify small molecule antagonists of the retinoic acid receptor (RAR) signaling pathway (AID 1159552; note: nearly all actives have a fitted effect of over 50% in size; note: potency is the fitted concentration of half-maximal effect)
In short: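 Luminescence from a RARE luciferase reporter in C3RL4 cells served as read-out. Cells received compounds together with 1 uM final retinol and incubated 6 hr at 37 C before detection reagent was added for 30 min at room temperature.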

| SMILES | Potency [1] | Potency [2] | outcome [3] | Potency [4] | Potency [5] | Potency [6] | Potency [7] | Potency [8] | outcome [9] | Potency [10] | Potency [11] | Potency [12] | Potency [13] | Potency [14] |
| --- | --- | --- | --- | --- | --- | --- | --- | --- | --- | --- | --- | --- | --- | --- |
| O=C(O)CCS | inactive | inactive | inactive | inactive | inactive | inactive | inactive | inactive | inactive | inactive | inactive | inactive |  |  |
| [Cl][Nd]([Cl])[Cl] | inactive | inactive | inactive | inactive | inactive | inactive | inactive | inactive | inactive | inactive | inactive | inactive |  |  |
| CC(C)Cc1ccc(CC(=O)O)cc1 |  | inactive | inactive | inactive | inactive | inactive | inactive | inactive |  | inactive | inactive |  | inactive | inactive |
| COc1ccc(-c2cc(=S)ss2)cc1 | inactive | inactive | inactive | inactive | inactive | inactive | inactive | inactive |  | inactive | inactive | 26.6 µM (active) |  | inactive |
| CCN(CC)CCOc1ccccc1C(=O)CCc1ccccc1 | inactive | inactive | inactive | 12 µM (active) | inactive | inactive | inactive | inactive |  | 9.52 µM (active) | inactive | inactive |  | inactive |
| CC(=O)C(=O)CC(C)C | inactive | inactive | inactive | inactive | inactive | inactive | inactive | inactive | inactive | inactive | inactive |  |  |  |
| Nc1ccc(S(=O)(=O)NCc2ccccc2)cc1 | inactive |  | inactive | inactive | inactive | inactive |  | inactive | inactive | inactive | inactive | inactive | inactive | inactive |
| CCOC(=O)C(C)O (configuration not stated) | inactive | inactive | inactive | inactive | inactive | inactive | inactive | inactive | inactive | inactive | inactive | inactive |  | inactive |
| CCCCCCCC/C=C\CCCCCCCC(=O)OCCO | inactive | inactive | inactive | inactive | inactive | inactive | inactive | inactive |  |  | inactive | inactive |  |  |
| CCCCCCC(O)CCOC(C)=O (configuration not stated) | inactive | inactive | inactive | inactive | inactive | inactive | inactive | inactive | inactive | inactive | inactive |  |  |  |
| CC[C@H]1OC(=O)[C@H](C)[C@@H](O[C@H]2C[C@@](C)(OC)[C@@H](O)[C@H](C)O2)[C@H](C)[C@@H](O[C@@H]2O[C@H](C)C[C@H](N(C)C)[C@H]2O)[C@](C)(O)C[C@@H](C)CN(C)[C@H](C)[C@@H](O)[C@]1(C)O | inactive | 2.9 µM (active) | inactive | inactive | inactive | inactive | inactive | inactive | inactive |  | inactive |  |  |  |
| Cc1ccc(S(=O)(=O)NC(=O)NC2CCCCC2)cc1 | inactive | inactive | inactive | inactive | inactive | inactive | inactive | inactive | inactive | inactive | inactive |  |  | inactive |
| CCCCCCCCCCCCCOS(=O)(=O)O |  |  | inactive | 54.9 µM (active) | inactive | inactive | inactive |  |  | 24.5 µM (active) | inactive |  | inactive |  |
| O=C1CC[C@@H](C(=O)O)N1 | inactive | inactive | inactive | inactive | inactive | inactive |  | inactive | inactive | inactive | inactive | inactive | inactive | inactive |
| O=C1NC(=O)c2cccc3cccc1c23 | inactive | inactive | inactive | inactive | inactive | inactive | inactive | inactive | inactive | inactive | inactive | inactive |  | inactive |
| O=C1[C@@H]2[C@H]3CC[C@H](C3)[C@@H]2C(=O)N1CCCCN1CCN(c2ncccn2)CC1 | inactive |  | inactive | inactive | inactive | inactive | inactive | inactive | inactive | inactive | inactive |  |  |  |
| C1CCCCC1 | inactive | inactive | inactive | inactive | inactive | inactive |  | inactive | inactive | inactive | inactive | inactive | inactive | inactive |
| Cc1ccc(N(CCO)CCO)cc1 | inactive | inactive | inactive | inactive | inactive | inactive |  | inactive | inactive | inactive | inactive | inactive | inactive | inactive |
| Cc1c(C2(c3cc(Br)c(O)c(Br)c3C)OS(=O)(=O)c3ccccc32)cc(Br)c(O)c1Br | inactive | inactive | inactive | 37.7 µM (active) | inactive | 3.74 µM (active) | 5.93 µM (active) |  | inactive | inactive | 7.47 µM (active) |  |  | 13.3 µM (active) |
| O=c1[nH]c2cc(C(F)(F)F)c(N3CCOCC3)cc2n(CP(=O)(O)O)c1=O | inactive | inactive | inactive | inactive | inactive |  | inactive | inactive | inactive | inactive | inactive | inactive | inactive | inactive |
